High-throughput results: PubChem, several laboratories
Mtb FBA inh: Mtb fructose-bisphosphate aldolase inhibition; purified M. tuberculosis FBA, fluorescence read-out; inhibition, % at 1 µM; 360,000 compounds, 2.3% hits; AID 588726; in the data active means inhibition above about 27%;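 further: 0% = vehicle and 100% = reference inhibitor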
Target sequence (P9WQA3 whole entry, looked up): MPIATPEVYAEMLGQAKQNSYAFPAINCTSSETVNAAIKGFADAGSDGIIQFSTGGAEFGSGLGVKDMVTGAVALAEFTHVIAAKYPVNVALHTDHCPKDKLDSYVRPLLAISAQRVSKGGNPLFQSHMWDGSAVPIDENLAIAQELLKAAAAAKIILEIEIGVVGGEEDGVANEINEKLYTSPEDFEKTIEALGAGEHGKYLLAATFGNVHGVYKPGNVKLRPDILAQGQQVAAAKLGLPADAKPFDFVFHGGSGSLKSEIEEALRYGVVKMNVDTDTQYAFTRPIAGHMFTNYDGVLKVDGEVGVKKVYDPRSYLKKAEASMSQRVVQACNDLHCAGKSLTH
BoNT A protease: blocks Botulinum neurotoxin A light chain protease; multiplex microsphere protease substrate cleavage, flow cytometry; inhibition, % at 10 µM; 360,000 compounds, 0.17% hits; further: plate controls were buffer without enzyme for full effect and enzyme alone for no effect
BoNT F protease: inhibitors of Botulinum neurotoxin F light chain protease. inhibition, % at 10 µM. Multiplex microsphere protease cleavage assay, flow cytometry. 360,000 compounds, 0.22% hits; in the data active means inhibition above about 35%, passing the limit was not always enough; inconclusive means no clear call, values can overlap the other calls; further: plate controls were buffer without enzyme for full effect and enzyme alone for no effect
GDH-TPI inh: counter-screen for M. tuberculosis FBA inhibitors: GDH-TPI coupled enzymes; GDH-TPI coupled enzyme counterscreen, NADH absorbance; inhibition, % at 4.8 µM; 360,000 compounds, 1.2% hits; AID 588335; in the data active means inhibition above about 30%;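 further: 0% = DMSO wells and 100% = wells lacking the enzyme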
Anthrax LF prot: inhibitors of Bacillus anthracis lethal factor protease | P15917 | multiplex microsphere protease cleavage assay, LF | inhibition, % at 10 µM | 360,000 compounds, 0.12% hits; further: plate controls were buffer without enzyme for full effect and enzyme alone for no effect
Bead autofluor: flagged as autofluorescent in microsphere protease counterscreen | compound autofluorescence counterscreen, microsphere flow cytometry; hits give high values | fluorescence intensity (test concentration not listed) | 360,000 compounds, 3.1% hits | AID 624483; in the data active means fluorescence intensity above about 16000; inconclusive means no clear call, values can overlap the other calls
Starred values were filed as active, the others as inactive; ? = inconclusive; / = not tested or not shown; + = active, no number. This is a sample that favours compounds with a hit; in the whole collection about 6.7% have one here. Unless noted, no stated cut-off is given here; in the data, active means inhibition above about 30%; inconclusive means no clear call, values can overlap the other calls; inactive means below that.

SMILES | Mtb FBA inh | BoNT A protease | BoNT F protease | GDH-TPI inh | Anthrax LF prot | Bead autofluor
O=C(NCc1ccco1)c1ccc2c(c1)N(Cc1ccc(Cl)cc1)CCS2 | 22 | 0 | -5 | 0 | -8 | 4492
COc1cccc(OCCOc2c(OC)cccc2OC)c1 | -2 | 0 | 37* | 17 | -1 | 3426
COc1ccccc1CCNC1C2CC3CC(C2)CC1C3 (stereo not drawn) | 1 | -1 | -4 | 6 | 2 | 2549
O=[N+]([O-])c1ccc(-c2csc(N/N=C/c3cccnc3)n2)cc1 | 4 | 0 | 1 | 6 | -1 | 4231
O=C(Nc1cccc(-c2cn3cccnc3n2)c1)c1cccs1 | 170* | -4 | -24 | 12 | 2 | 4601
COc1cc(/C=C/C(=O)O)ccc1O | 1 | -1 | -19 | -2 | -1 | 5977
CCOCCCNC(=O)/C(C#N)=C/c1ccc([N+](=O)[O-])o1 | 1 | 0 | -8 | 46* | 5 | 4283
CN1C(=O)N(C)C2(c3ccccc3)Nn3c(s/c(=C/c4ccccc4)c3=O)=NC12c1ccccc1 (stereo not drawn) | 3 | 0 | 2 | 10 | 2 | 2571
C=CCn1c(CNC(=O)c2ccco2)nnc1SCC(=O)Nc1cccc(Br)c1 | 2 | -2 | -2 | -1 | 0 | 24230*
CCOc1ccc(CCNC(=O)CN(C)S(=O)(=O)c2ccc3c(c2)CCC(=O)N3)cc1OCC | 2 | -2 | -2 | -12 | -2 | 23279*
Cc1ccc(NC(=O)Nc2ccc(Cl)cc2)c(Br)c1 | -2 | -1 | -7 | 12 | 1 | 2523
CC1=C(C)CC(C(=O)NCCc2ccccc2)C(C(=O)O)C1 (stereo not drawn) | 0 | 0 | 0 | 1 | 0 | 23755*
O=C1CCC(C(=O)OCc2ccccc2)N1 (stereo not drawn) | -2 | -1 | -1 | 11 | 0 | 24033*
CN1C(=O)c2ccc(C(=O)NCc3ccc4c(c3)OCO4)cc2C1=O | 3 | -1 | -7 | 3 | 0 | 2107
CC1(C)Cc2c(cnn2-c2ccccc2)C(NC(=O)CCN2CCCCO2)C1 (stereo not drawn) | 0 | -3 | -4 | 5 | -3 | 6006
COc1ccc(CN(C)C(=O)c2cccc(S(=O)(=O)N3CCc4ccccc43)c2)c(OC)c1 | 2 | 0 | 3 | 7 | -6 | 4092
Cn1c(SCC(=O)c2ccc(F)cc2)nnc1-c1cnccn1 | 0 | 4 | 7 | -11 | -15 | 18205*
CCOc1cc(C(=O)Nc2cnccn2)cc(OCC)c1OCC | 3 | -3 | -2 | 2 | -1 | 20443*
CCOC(=O)CCc1c(C)c2ccc(OCC(=O)N3CCOCC3)c(C)c2oc1=O | 146* | 1 | 2 | 24 | 0 | 5587
CCCNC(=O)C1(C)CCCN(Cc2c(F)cccc2F)C1 (stereo not drawn) | -3 | 0 | 0 | -2 | 0 | 3683
O=Nc1ccc(O)c2ncccc12 | -4 | -1 | -5 | 24 | -4 | 4999
CCOC(=O)c1nn(-c2cccc(Cl)c2)c2nc(Nc3ccccc3)cc(=O)n12 | 0 | 0 | -1 | -1 | -2 | 8717
Cc1c(C)c2c(OCC(=O)N3CCC(C(N)=O)CC3)cc3c(c2oc1=O)CCC(C)(C)O3 | + | 0 | 2 | 27 | 5 | 5440
Cc1cc(C(=O)CN(Cc2ccc(F)cc2)S(=O)(=O)c2ccc3c(c2)OCCO3)c(C)n1C | 4 | ? | -4 | -5 | -3 | 20608*
N#Cc1nc(-c2ccc(OCc3ccccc3)cc2)oc1NCc1ccco1 | 7 | 0 | -6 | 20 | -4 | 2359
SMILES | Mtb FBA inh | BoNT A protease | BoNT F protease | GDH-TPI inh | Anthrax LF prot | Bead autofluor
O=C(NCCCNC(=O)c1ccc(F)cc1)c1ccc(F)cc1 | 3 | 1 | 57* | 0 | -6 | 4063
COc1cccc(NC(=O)c2cc3c(=O)n4ccccc4nc3n(CC(C)C)c2=N)c1 | 0 | 0 | 7 | 6 | -1 | 4096
O=C(CNC(=O)c1ccc(Cl)cc1Cl)OCC(=O)N1CCCC1 | 2 | 3 | 7 | -2 | 4 | ?
C(/C=C/c1ccco1)=N/N1CCN(c2ccccc2)CC1 | -3 | 0 | -2 | 47* | -4 | 2408
O=C(N/N=C/C=C/c1ccco1)/C(=C/c1ccccc1)NC(=O)c1ccccc1 | 0 | 3 | 2 | 37* | 0 | 7663
O=C1c2ccccc2C(=O)N1CCCCN(C(=O)c1cc([N+](=O)[O-])cc([N+](=O)[O-])c1)c1ccc(Cl)cc1 | -3 | 0 | -10 | 15 | -6 | 6268
CC(C)C(=O)Nc1ccc2c(c1)nc(CCN1CCCCC1)n2C | 8 | -1 | 3 | 8 | 8 | 3791
